Screens from PubChem BioAssay.
tim10-1 inh: growth inhibitors of tim10-1 mutant yeast, primary screen, luminescence, uHTS; S. cerevisiae tim10-1 ts strain growth, BacTiter-Glo, 24 h; 330,000 tested, 2.2% active; inhibition, % at 20 µM; AID 463190, 2010;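 active = inhibition of at least 40%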;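 also: mutant grown at 25 °C; 0% = DMSO wells with yeast and 100% = wells holding no yeast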
TIM10 inh: growth inhibitors of isogenic TIM10 control yeast, primary screen, counter-screen for tim10-1 yeast inhibitor project, luminescence, uHTS; AID 463195, 2010; inhibition, % at 10 µM; 330,000 tested, 1.4% active; S. cerevisiae TIM10 strain growth, BacTiter-Glo luminescence, 24 h;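 active = inhibition of 40% or more at the single tested concentration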;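 also: wild-type TIM10 isogenic control strain grown at permissive 25 °C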
NALP3 yeast inh: NALP3 inflammasome inhibitors in reconstituted yeast, primary screen, luminescence, uHTS. inhibition, % at 10 µM. 330,000 tested, 0.39% active. Yeast reconstituted NLRP3/ASC/caspase-1, beta-gal luminescence, 24 h;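 active = inhibition of 50% or more; inactive = inhibition below 50%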;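 also: plate controls were induced DMSO wells for no effect and uninduced yeast grown without galactose for full effect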
CR mimetic SO: reduction of superoxide in aged yeast, primary screen, HTS | 330,000 tested, 0.18% active | superoxide response (% of plate mean), % at 10 µM | S. cerevisiae aged cells, superoxide DHE fluorescence; stronger effect = lower value;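 active = superoxide response under a set limit, about three screen SD below normal, cut at about 65% in these data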;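 also: yeast aged for seven days with compound at 30 °C before DHE staining; 100% = average MFI of all compound-treated wells on the plate with controls excluded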
tim23-1 inh: growth inhibitors of tim23-1 mutant yeast, primary screen, luminescence, uHTS; S. cerevisiae tim23-1 growth, BacTiter-Glo luminescence, 24 h; inhibition, % at 20 µM; 330,000 tested, 1.3% active;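 active = growth inhibition of the mutant yeast at or above 50%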;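 also: temperature-sensitive mutant grown at 25 °C; plate controls were DMSO-treated mutant yeast for no effect and medium wells lacking yeast for full effect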
CR mimetic CP: superoxide lowering in aged yeast cells, confirmation, cherry picked compounds | S. cerevisiae aging, superoxide DHE fluorescence; stronger effect = lower value | superoxide response (% of plate), % at 10 µM | 850 tested, 1% active | AID 434994, 2010 | shares compounds with CR mimetic SO;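 active = superoxide signal below 65% of the plate average of sample wells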;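 also: cells aged with compound for 7 days at 30 degrees C before staining; 100% equals mean DHE fluorescence of all compound wells on the plate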
DHE counter: DHE quenching or ROS scavenging interference in aged yeast, artefact control for yeast caloric restriction mimetic project, S. cerevisiae BY4741, flow cytometry; DHE fluorescence; stronger effect = lower value; fluorescence response, % at 10 µM; AID 435000, 2010; 850 tested, under 10 active; shares compounds with CR mimetic SO;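 active = fluorescence response below 15%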;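 also: percent of the mean fluorescence averaged over all compound wells on the plate; lower means stronger quenching of DHE signal or ROS scavenging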
Numbers without * were called inactive. Only some compounds are listed: those with a hit (about 3.8% of all), similar ones and a draw of the others.

Screening C=CCn1c(SCC(=O)Nc2cc(C)ccc2OC)nnc1-c1ccco1 returned tim10-1 inh 32.9, TIM10 inh 0.6, NALP3 yeast inh 2.2, CR mimetic SO 115.5, tim23-1 inh 1.0, CR mimetic CP 95.8 and DHE counter 91.1.
For CC(C)c1nc2oc3c(NCc4cccnc4)ncnc3c2c2c1CCC2 the results were tim10-1 inh 25.6, TIM10 inh 10.1, NALP3 yeast inh -2.0, CR mimetic SO 91.3 and tim23-1 inh -9.6.
Screening O=C(Nc1cc(-c2ccccc2)[nH]n1)c1ccc(Cl)cc1 returned tim10-1 inh -31.2, TIM10 inh 7.8, NALP3 yeast inh 2.5, CR mimetic SO 100.1 and tim23-1 inh 34.0.
`Cn1nc(C(=O)NCc2ccccc2)c2c1-c1ccccc1S(=O)(=O)C2` gave tim10-1 inh 16.3, TIM10 inh 7.2, NALP3 yeast inh -7.8, CR mimetic SO 99.7 and tim23-1 inh 16.4.
O=C(CN1CCN(c2ccccn2)CC1)Nc1ccccc1 was read as tim10-1 inh 4.8, TIM10 inh 5.7, NALP3 yeast inh 16.1, CR mimetic SO 109.0, tim23-1 inh 9.9, CR mimetic CP 120.8 and DHE counter 105.5.
`Cc1cc(NC(=O)CN2CCN(c3ccccn3)CC2)ccc1Br` gave tim10-1 inh 9.0, TIM10 inh 21.2, NALP3 yeast inh 29.0, CR mimetic SO 106.1, tim23-1 inh 40.4, CR mimetic CP 105.5 and DHE counter 102.8.
`Cc1ccccc1C(=O)NCC(=O)NNC(=O)c1cccc(Cl)c1` gave tim10-1 inh -0.9, TIM10 inh -4.4, NALP3 yeast inh 17.7, CR mimetic SO 113.4 and tim23-1 inh 8.0.
COC(=O)CNc1nc(-c2ccccc2F)nc2ccccc12 was read as tim10-1 inh 22.6, TIM10 inh 16.3, NALP3 yeast inh 29.6, CR mimetic SO 99.2 and tim23-1 inh 16.3.
For COc1ccc(C=Nc2ccc3[nH]ncc3c2)c(O)c1 the results were tim10-1 inh 21.0, TIM10 inh 5.6, NALP3 yeast inh 5.4, CR mimetic SO 81.2 and tim23-1 inh 12.8.
Screening COc1ccccc1CNC(=O)CCSCc1cccc(Cl)c1 returned tim10-1 inh 23.4, TIM10 inh 20.0, NALP3 yeast inh 17.3, CR mimetic SO 113.0 and tim23-1 inh 24.4.
COc1cccc(NC(C(=O)Nc2cccc(C(C)=O)c2)c2ccccc2)c1 (stereo unspecified) was read as tim10-1 inh 3.1, TIM10 inh 12.4, NALP3 yeast inh 4.1, CR mimetic SO 59.6*, tim23-1 inh 18.4, CR mimetic CP 94.5 and DHE counter 106.1.
Screening CCC(C)(C)c1ccc(OCCCC[n+]2cccc(C)c2)c(C(C)(C)CC)c1 returned CR mimetic CP 120.6 and DHE counter 107.0.
Screening O=C(Nc1cc(F)ccc1F)N1CCN(c2ccnc3cc(Cl)ccc23)CC1 returned tim10-1 inh 21.9, TIM10 inh 10.7, NALP3 yeast inh 32.6, CR mimetic SO 80.5 and tim23-1 inh 20.7.
Cc1ccc(NC(=O)CNC(=O)c2cccs2)cc1S(=O)(=O)Nc1ccc(Cl)cc1 was read as CR mimetic SO 102.3.
CC(C)NC(=S)N(CCc1ccncc1)C(C)C was read as tim10-1 inh -19.1, TIM10 inh 10.9, NALP3 yeast inh 9.5, CR mimetic SO 89.7 and tim23-1 inh -0.6.
For O=C(O)Cn1c2ccccc2c2ccccc21 the results were tim10-1 inh 6.5, TIM10 inh -4.3, NALP3 yeast inh 8.5, CR mimetic SO 122.0, tim23-1 inh 12.1, CR mimetic CP 106.9 and DHE counter 110.6.
NC(=O)N(N)c1nc(N2CCCC2)nc(N2CCCC2)n1 was read as tim10-1 inh 4.0, TIM10 inh -0.2, NALP3 yeast inh 13.9, CR mimetic SO 93.8 and tim23-1 inh 12.3.
CCCCCCCCSc1nnc(-c2ccc(OC)cc2)o1 was read as tim10-1 inh 17.5, TIM10 inh 4.2, NALP3 yeast inh 7.0, CR mimetic SO 87.4, tim23-1 inh 9.5, CR mimetic CP 103.4 and DHE counter 93.0.
For c1ccc(-c2sc3ccccc3c2-c2ccc(OCCN3CCCCC3)cc2)cc1 the results were tim10-1 inh 2.5, TIM10 inh -1.2, NALP3 yeast inh 9.3, CR mimetic SO 79.9 and tim23-1 inh -10.0.
For CC(C)CNC(=S)NNC(=O)c1csc2c1CCC(C)C2 (stereo unspecified) the results were tim10-1 inh 29.8, TIM10 inh 30.2, NALP3 yeast inh 29.1, CR mimetic SO 59.1*, tim23-1 inh 15.9, CR mimetic CP 90.8 and DHE counter 89.2.
Screening O=c1[nH]c2ccccc2cc1CN(Cc1cccnc1)S(=O)(=O)c1ccc(Cl)cc1 returned tim10-1 inh 29.2, TIM10 inh 6.3, NALP3 yeast inh 13.6, CR mimetic SO 65.0*, tim23-1 inh 32.8, CR mimetic CP 120.8 and DHE counter 103.8.
COC(=O)c1ccc(NC(=O)CN2CCN(c3ccccn3)CC2)cc1 was read as tim10-1 inh 7.6, TIM10 inh -4.8, NALP3 yeast inh -3.7, CR mimetic SO 93.7, tim23-1 inh 11.8, CR mimetic CP 123.3 and DHE counter 110.3.
COC(=O)c1cc(S(=O)(=O)NCc2ccc(F)cc2)cn1C was read as tim10-1 inh 13.6, TIM10 inh 1.0, NALP3 yeast inh 16.9, CR mimetic SO 116.0 and tim23-1 inh 25.1.
`CCOc1ccc(C(=O)N2CCN(c3ccccc3)CC2)cc1` gave tim10-1 inh 27.6, TIM10 inh 12.7, NALP3 yeast inh 19.7, CR mimetic SO 97.3, tim23-1 inh 11.5, CR mimetic CP 96.2 and DHE counter 95.2.
`O=C(N/C(=C\c1ccc(Br)cc1)C(=O)N1CCCC1)c1cccs1` gave tim10-1 inh 32.5, TIM10 inh 30.4, NALP3 yeast inh 3.4, CR mimetic SO 102.8 and tim23-1 inh 23.9.
For C=CCSc1nnc(NC(=O)c2c(CC)noc2C)s1 the results were tim10-1 inh -7.2, TIM10 inh 2.0, NALP3 yeast inh 4.9, CR mimetic SO 92.2 and tim23-1 inh -2.6.
Screening NC(=O)CCn1c2ccccc2c2ccccc21 returned tim10-1 inh 11.6, TIM10 inh 8.9, NALP3 yeast inh 5.1, CR mimetic SO 102.2, tim23-1 inh 14.2, CR mimetic CP 98.1 and DHE counter 98.5.
